Drawing on ChEMBL document CHEMBL1961873, “Compounds: GSK PKIS; Assays: Nanosyn kinase panel” (2012), this text covers inhibition for 17 molecules.

In test [1] the target is Serine/threonine-protein kinase MRCK alpha (Homo sapiens) (UniProt Q5VT25). Conditions: at 0.1 µM.
Test [2] has the same target. As to conditions: at 1 µM.
The target of test [3] is Serine/threonine-protein kinase MRCK beta (Homo sapiens) (UniProt Q9Y5S2). Conditions: at 0.1 µM.
Test [4] shares this target. Conditions: at 1 µM.
In test [5] the target is Ribosomal protein S6 kinase alpha-5 (Homo sapiens) (UniProt O75582). Conditions: at 0.1 µM.
Sequence of Ribosomal protein S6 kinase alpha-5 (Homo sapiens) (O75582 whole entry, looked up): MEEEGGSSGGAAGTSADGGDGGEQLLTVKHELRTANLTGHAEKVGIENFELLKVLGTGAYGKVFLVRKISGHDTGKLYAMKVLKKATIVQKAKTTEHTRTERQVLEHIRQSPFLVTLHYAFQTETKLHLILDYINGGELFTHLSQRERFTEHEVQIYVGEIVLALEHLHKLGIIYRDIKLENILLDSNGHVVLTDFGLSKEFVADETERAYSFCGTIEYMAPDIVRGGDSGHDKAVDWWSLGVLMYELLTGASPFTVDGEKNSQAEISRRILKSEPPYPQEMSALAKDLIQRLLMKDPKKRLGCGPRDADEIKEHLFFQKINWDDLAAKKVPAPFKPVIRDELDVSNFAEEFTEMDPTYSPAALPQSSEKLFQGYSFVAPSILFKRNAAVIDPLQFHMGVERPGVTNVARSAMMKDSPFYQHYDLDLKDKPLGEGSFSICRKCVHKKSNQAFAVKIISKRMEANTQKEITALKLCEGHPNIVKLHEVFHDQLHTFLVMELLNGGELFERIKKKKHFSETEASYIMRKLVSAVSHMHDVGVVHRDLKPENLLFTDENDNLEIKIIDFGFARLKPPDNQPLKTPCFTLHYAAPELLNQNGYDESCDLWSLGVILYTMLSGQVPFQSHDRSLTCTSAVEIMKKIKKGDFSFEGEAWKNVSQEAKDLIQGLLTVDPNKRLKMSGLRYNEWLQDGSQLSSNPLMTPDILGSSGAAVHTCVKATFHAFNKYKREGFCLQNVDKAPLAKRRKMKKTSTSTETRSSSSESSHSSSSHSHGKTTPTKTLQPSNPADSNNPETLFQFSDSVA
For test [6] the target is unchanged. As to conditions: at 1 µM.
Test [7] deals with Ribosomal protein S6 kinase alpha-4 (Homo sapiens) (UniProt O75676). Conditions: at 0.1 µM.
Sequence of Ribosomal protein S6 kinase alpha-4 (Homo sapiens) (O75676 whole entry, looked up): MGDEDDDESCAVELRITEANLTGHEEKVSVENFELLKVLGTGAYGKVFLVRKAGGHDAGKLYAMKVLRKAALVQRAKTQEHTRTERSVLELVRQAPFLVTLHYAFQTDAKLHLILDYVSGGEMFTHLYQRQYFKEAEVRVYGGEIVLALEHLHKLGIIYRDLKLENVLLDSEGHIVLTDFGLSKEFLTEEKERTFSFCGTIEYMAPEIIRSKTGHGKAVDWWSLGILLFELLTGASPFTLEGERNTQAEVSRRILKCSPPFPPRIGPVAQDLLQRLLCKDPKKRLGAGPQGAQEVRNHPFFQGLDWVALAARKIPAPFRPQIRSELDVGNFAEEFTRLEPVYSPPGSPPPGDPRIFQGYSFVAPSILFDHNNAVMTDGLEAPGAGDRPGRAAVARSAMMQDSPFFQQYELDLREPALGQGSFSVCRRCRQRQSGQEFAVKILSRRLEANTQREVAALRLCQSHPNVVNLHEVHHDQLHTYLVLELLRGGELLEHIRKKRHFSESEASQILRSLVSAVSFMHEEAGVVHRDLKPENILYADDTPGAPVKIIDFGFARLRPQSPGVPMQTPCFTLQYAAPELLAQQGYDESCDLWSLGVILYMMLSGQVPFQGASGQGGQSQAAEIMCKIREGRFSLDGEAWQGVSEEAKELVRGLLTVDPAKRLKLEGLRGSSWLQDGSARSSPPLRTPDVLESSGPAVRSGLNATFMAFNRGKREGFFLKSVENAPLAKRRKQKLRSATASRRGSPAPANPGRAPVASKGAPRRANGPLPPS
For test [8] the target is unchanged. As to conditions: at 1 µM.
Test [9] concerns the target Ribosomal protein S6 kinase beta-1 (Homo sapiens) (UniProt P23443). Conditions: at 0.1 µM.
The target is the same in test [10]. Conditions: at 1 µM.

Sequence of Serine/threonine-protein kinase MRCK beta (Homo sapiens) (Q9Y5S2 whole entry): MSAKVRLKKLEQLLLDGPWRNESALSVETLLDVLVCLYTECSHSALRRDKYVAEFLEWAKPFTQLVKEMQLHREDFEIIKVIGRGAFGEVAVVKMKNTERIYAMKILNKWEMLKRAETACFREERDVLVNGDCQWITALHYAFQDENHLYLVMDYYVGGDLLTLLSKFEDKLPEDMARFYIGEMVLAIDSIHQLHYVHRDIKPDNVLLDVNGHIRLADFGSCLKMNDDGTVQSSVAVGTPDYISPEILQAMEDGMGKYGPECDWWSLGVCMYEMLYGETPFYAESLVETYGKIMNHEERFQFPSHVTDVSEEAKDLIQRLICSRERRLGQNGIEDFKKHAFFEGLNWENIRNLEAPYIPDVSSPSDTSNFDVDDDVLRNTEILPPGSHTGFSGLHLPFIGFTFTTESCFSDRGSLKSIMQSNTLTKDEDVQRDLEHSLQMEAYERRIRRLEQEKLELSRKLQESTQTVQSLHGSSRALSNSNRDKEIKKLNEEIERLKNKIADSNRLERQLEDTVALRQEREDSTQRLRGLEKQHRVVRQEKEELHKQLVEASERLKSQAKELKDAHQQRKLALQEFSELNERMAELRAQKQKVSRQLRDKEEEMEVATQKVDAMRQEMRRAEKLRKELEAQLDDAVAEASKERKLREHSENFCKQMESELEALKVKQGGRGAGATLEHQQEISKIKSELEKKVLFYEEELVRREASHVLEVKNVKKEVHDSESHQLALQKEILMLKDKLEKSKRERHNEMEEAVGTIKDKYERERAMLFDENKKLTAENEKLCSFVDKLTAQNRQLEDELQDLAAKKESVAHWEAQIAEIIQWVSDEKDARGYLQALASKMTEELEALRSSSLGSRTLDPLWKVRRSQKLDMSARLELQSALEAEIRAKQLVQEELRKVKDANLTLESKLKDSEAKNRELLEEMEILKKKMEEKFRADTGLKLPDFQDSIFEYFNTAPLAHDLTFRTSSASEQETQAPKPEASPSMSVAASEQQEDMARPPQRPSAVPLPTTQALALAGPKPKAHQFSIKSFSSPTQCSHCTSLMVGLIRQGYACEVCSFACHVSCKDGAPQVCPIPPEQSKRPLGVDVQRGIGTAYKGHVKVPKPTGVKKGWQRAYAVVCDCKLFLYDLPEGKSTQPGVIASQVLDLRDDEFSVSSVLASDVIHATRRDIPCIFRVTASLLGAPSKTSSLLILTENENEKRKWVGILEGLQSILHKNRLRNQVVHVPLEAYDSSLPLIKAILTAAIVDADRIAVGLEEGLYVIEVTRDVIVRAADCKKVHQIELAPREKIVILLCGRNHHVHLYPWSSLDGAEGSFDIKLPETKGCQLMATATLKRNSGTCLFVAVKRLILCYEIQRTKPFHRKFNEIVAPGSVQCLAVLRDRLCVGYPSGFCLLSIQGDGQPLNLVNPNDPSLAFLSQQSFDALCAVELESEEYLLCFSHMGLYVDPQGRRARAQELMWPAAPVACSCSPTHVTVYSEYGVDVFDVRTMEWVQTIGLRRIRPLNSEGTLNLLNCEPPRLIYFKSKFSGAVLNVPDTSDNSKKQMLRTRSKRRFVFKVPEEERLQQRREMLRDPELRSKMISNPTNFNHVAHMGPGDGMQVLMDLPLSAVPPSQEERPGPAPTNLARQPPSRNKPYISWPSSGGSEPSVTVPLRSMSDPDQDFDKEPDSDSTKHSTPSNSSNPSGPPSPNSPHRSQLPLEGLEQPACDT
Sequence of Serine/threonine-protein kinase MRCK alpha (Homo sapiens) (Q5VT25 whole entry): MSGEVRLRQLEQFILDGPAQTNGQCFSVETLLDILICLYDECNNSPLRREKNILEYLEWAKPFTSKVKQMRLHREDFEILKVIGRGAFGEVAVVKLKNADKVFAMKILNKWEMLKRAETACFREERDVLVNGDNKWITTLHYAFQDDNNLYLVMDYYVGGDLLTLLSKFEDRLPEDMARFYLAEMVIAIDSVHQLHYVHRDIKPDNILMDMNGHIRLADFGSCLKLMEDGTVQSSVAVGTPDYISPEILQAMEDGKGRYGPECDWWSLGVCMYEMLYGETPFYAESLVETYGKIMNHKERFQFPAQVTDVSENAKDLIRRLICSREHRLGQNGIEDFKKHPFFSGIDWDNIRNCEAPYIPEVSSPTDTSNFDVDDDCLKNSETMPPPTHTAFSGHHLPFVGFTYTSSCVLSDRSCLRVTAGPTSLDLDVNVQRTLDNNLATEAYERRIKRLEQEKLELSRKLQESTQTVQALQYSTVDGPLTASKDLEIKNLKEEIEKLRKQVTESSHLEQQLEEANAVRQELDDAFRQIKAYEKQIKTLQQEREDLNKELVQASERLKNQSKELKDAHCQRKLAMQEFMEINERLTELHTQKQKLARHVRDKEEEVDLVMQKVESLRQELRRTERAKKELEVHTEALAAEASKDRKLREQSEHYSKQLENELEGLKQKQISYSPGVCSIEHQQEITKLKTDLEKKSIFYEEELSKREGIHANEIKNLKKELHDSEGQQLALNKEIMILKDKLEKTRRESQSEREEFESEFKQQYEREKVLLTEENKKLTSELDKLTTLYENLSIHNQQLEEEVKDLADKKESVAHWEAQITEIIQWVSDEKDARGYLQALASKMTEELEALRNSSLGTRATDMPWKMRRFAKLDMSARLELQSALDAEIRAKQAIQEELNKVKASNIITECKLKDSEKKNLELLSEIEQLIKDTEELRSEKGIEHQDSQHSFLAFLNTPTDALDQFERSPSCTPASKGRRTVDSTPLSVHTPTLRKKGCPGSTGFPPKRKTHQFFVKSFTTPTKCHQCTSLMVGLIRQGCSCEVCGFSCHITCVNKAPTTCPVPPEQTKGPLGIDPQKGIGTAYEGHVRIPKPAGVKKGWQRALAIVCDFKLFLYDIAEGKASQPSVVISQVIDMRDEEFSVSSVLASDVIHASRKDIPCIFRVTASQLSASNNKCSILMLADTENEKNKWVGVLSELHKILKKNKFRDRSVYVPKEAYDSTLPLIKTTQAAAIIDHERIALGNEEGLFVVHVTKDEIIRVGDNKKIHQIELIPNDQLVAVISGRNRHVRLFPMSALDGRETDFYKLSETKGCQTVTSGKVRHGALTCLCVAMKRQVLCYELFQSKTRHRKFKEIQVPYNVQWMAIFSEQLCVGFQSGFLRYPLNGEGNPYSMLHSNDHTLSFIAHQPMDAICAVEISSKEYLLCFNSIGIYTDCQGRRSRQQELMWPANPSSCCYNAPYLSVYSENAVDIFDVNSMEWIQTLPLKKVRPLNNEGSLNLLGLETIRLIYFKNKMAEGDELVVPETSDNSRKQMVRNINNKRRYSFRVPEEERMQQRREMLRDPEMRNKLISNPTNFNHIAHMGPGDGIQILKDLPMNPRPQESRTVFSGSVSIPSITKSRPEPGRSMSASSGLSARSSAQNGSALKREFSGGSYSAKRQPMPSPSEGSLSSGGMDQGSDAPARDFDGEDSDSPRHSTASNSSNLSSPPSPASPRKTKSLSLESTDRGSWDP

Take `Cc1cc(Cl)cc2c1NC(=O)C2=NNc1ccc(S(N)(=O)=O)cc1`: the inhibition in [1] is 0.98%; in test [2] it was 2.69%; in [3] it was 0.17%; in test [4], -0.38%; in test [5], 3.06%; in [6], 2.08%. In addition, the inhibition turned out to be 2.85% in test [7], 3.47% in test [8], 0.25% in [9] and 2.34% in test [10].
On to `NS(=O)(=O)c1ccc(-c2cc3ccncc3cc2OCc2ccccc2)cc1`, for which the inhibition in [1] is -0.66%; in test [2], -1.1%; in test [3], -1.66%; in test [4] it was -2.27%; in test [5], 1.89%; in test [6], 0.96%. For the same molecule, the inhibition is 1.86% in test [7], 2.64% in test [8], 1.3% in test [9] and 2.04% in test [10].
Consider `Cc1ccc(Nc2ccnc(Nc3cccc(C(N)=O)c3)n2)cc1O`, for which the inhibition in test [1] was -0.17%; in test [2], 1.81%; in test [3] it was -0.24%; in [4] it was -0.07%; in test [5], 1.2%; in test [6], 1.01%. In addition, the inhibition in [7] amounted to 2.41%; in test [8] it was 4.49%; in test [9], 1.61%; in [10], 6.47%.
Regarding `ON=C1CCc2cc(-c3nc(C4CCNCC4)[nH]c3-c3ccncc3)ccc21`, the inhibition in test [1] was 1.01%; in test [2], 1.89%; in test [3], -0.75%; in test [4], 1.17%; in [5] it was -0.09%; in test [6], -0.44%. Also, the inhibition was -0.82% in [7], 1.3% in [8], 0.43% in test [9] and -1.14% in test [10].
For `COc1ccc(-c2nn3ncccc3c2-c2ccnc(Nc3cccc(C(F)(F)F)c3)n2)cc1`, the inhibition in [1] was -3.04%; in test [2] it was 1.22%; in [3] it was 0.66%; in [4], -0.13%; in [5] it was 1.92%; in test [6], -0.09%. In addition, the inhibition came out at 2.61% in test [7], 1.73% in test [8], 1.77% in [9] and 0.85% in test [10].
Regarding `COc1cccc(-n2ncc3c(N/N=C/c4ccc(S(C)(=O)=O)cc4)ncnc32)c1`, the inhibition in [1] is -0.29%; in test [2], -0.45%; in test [3], 0.04%; in test [4], 0.16%; in test [5], -1.19%; in [6] it was -0.55%. The inhibition in test [7] was 1.78%; in test [8], 2.04%; in test [9], 1.23%; in [10], 5.85%.
For `CCn1c(-c2nonc2N)nc2ccc(F)cc21`, the inhibition was -0.42% in [1]; 3.28% in test [2]; -0.61% in [3]; 1.2% in test [4]; 7.13% in [5]; 21.2% in [6]. In addition, the inhibition stood at 3.5% in [7], 10.8% in test [8], 3.92% in [9] and 28.4% in test [10].
`Cc1nc(-c2ccccc2)n2nc(NCCCN3CCOCC3)ncc12`: the inhibition in [1] came to 6.14%; in [2], 2.64%; in test [3] it was 0.51%; in test [4], 0.04%; in test [5] it was 0.53%; in test [6] it was 1.08%. In addition, the inhibition in [7] amounted to 2.47%; in test [8] it was 3.6%; in test [9] it was 1.34%; in test [10], 2.24%.
For `Oc1cccc(-c2nc(-c3ccccc3)[nH]c2-c2ccncc2)c1`, the inhibition in [1] was -0.93%; in [2], 2.63%; in [3], -0.32%; in test [4] it was 0.92%; in [5] it was 3.05%; in test [6], 4.64%. Also, the inhibition worked out at 1.9% in [7], 3.89% in test [8], 1.55% in test [9] and 6.44% in test [10].
On to `Cc1ccc(C(=O)NC2CC2)cc1-c1ccc2[nH]ncc2c1`, for which the inhibition in [1] was 1.33%; in [2], 0.57%; in test [3] it was 0.35%; in [4], 5.75%; in test [5], -4.06%; in test [6], -3.97%. The inhibition in test [7] was -1.94%; in test [8], -1.58%; in test [9] it was -1.62%; in test [10], -3.02%.
Consider `FC(F)(F)c1ccc(-c2nn3ncccc3c2-c2ccnc(Nc3ccc4c(c3)OCCO4)n2)cc1`, for which the inhibition in test [1] came to 7.63%; in [2] it was 5.17%; in [3], 6.18%; in [4] it was 4.64%; in test [5] it was 3.36%; in test [6] it was 4.3%. Moreover, the inhibition in test [7] amounted to 5.05%; in [8] it was 6.41%; in test [9] it was 1.5%; in test [10] it was 2.06%.
Turning to `COc1cc2ncnc(Nc3ccc4c(cnn4Cc4ccccc4)c3)c2cc1OC`, the inhibition in test [1] was 1.92%; in test [2] it was 0.94%; in [3] it was -0.95%; in test [4], -0.76%; in test [5] it was 7.1%; in [6], 7.6%. Moreover, the inhibition in test [7] worked out at 1.21%; in test [8], 2.89%; in test [9], 0.98%; in test [10], 1.35%.
For the molecule `CN1CCN(C(=O)c2ccc(NC(=O)Nc3ccc(N(C)c4ccnc(Nc5ccc(CS(C)(=O)=O)cc5)n4)cc3)cc2)CC1`, the inhibition in test [1] was 5.17%; in test [2], 7.71%; in test [3] it was -0.06%; in test [4] it was 3.61%; in [5], 1.16%; in test [6], 3.3%. Further, the inhibition worked out at 2.61% in test [7], 13.8% in test [8], 1.43% in test [9] and 5.8% in [10].
Take `Cc1ccc2c(-c3ccnc(Nc4cccc(C(F)(F)F)c4)n3)c(-c3ccccc3)nn2n1`: the inhibition in test [1] was 1.06%; in [2] it was 5.98%; in [3], 0.83%; in test [4] it was 1.46%; in test [5], -3.38%; in [6] it was -4.64%. Moreover, the inhibition in test [7] turned out to be 2.52%; in [8], 3.99%; in test [9] it was 2.1%; in test [10] it was 2.71%.
As for `Cc1ccc2c(c1)/C(=N/Nc1ccc(S(N)(=O)=O)cc1)C(=O)N2`, the inhibition in test [1] is 0.22%; in test [2], 1.3%; in test [3], -0.79%; in test [4], 1.36%; in test [5], 0.95%; in [6], 1.23%. The inhibition in test [7] was -1.41%; in [8] it was 2.32%; in test [9] it was 0.52%; in test [10], 2.59%.
With `CCS(=O)(=O)c1ccc(OC)c(Nc2nccc(N(C)c3ccc4c(C)n[nH]c4c3)n2)c1`, the inhibition in [1] was -4.24%; in test [2], -2.48%; in test [3], 0.97%; in test [4], 0.83%; in test [5], 4.1%; in [6], 1.28%. The inhibition in [7] stood at 2.02%; in [8] it was 0.35%; in test [9], 0.02%; in [10], 1.3%.
As for `NC(=O)c1sc(-n2cnc3ccccc32)cc1OCc1ccccc1Br`, the inhibition in test [1] is 1.73%; in test [2], 4.94%; in test [3], -1.16%; in [4], 0.28%; in test [5], 8.61%; in test [6], 10%. Besides, the inhibition in [7] stood at 2.12%; in test [8], 4.72%; in test [9], 1.52%; in test [10] it was 4.06%.
